# Where “and” joins values, the source holds several entries; their conditions need not be identical. Equal values may be shown once. Records with an inconclusive call do not appear. More than one record can exist for a structure, and the calls need not agree. Unmarked numbers belong to inactive results. Calls of active or inactive are those of the source. The call rests on the fitted dose curve; in most records, active means well fitted curve in the direction sought with a large enough effect; inconclusive means small, poorly fitted or top-dose-only effect, or another doubt; inactive means no such curve, though single readings can be large; an effect the other way counts as inactive or inconclusive.
# How the values were obtained:
# Tov112D = experiment: Primary qHTS to identify gynecologic anti-cancer compounds using libraries of approved drugs and bioactive compounds (AID 1345084); conditions: Gynecologic cancer cell panel viability, ATPlite luminescence, 48 h; series mostly up to 57.5 µM; further: nearly all actives have a fitted effect of over 55% in size; further: potency means the concentration at half of the fitted maximal effect
# In short: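 Five-point cytotoxicity, 48 h drug exposure at 37 C, 5% CO2, on cells seeded 16 h beforehand. ATP content read by ATPlite luminescence.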
# [1] = qHTS assay to identify inhibitors of the type 1 interferon - major histocompatibility complex class I in skeletal muscle: Counter screen cell viability and HiBit confirmation (AID 1347412); conditions: iHSKM muscle cells + IFN-b, HiBiT or CellTiter-Glo, 24 h; Viability; at 45.9 µM (top of the series); further: nearly all actives have a fitted effect of over 60% in size
# In short: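 After 24 h with human IFN-beta (4 ng/ml) and compound titrations (top 46 uM final, 1:3, 12 points), HLA-B HiBit myoblasts were lysed for either Nano-Glo HiBiT luminescence or CellTiter Glo viability on paired plates.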
# [2] = Drug repurposing screens with cells derived from glioblastoma tumor samples (AID 1345199); conditions: GBM patient neurospheres viability, ATP luminescence, 48 h; further: nearly all actives have a fitted effect of over 40% in size; further: potency means the concentration at half of the fitted maximal effect
# In short: (§1)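 Four patient lines of CD133+ GBM neurospheres were screened at several concentrations; hits were retested in those lines plus three slower-growing GBM lines, using 48-hour treatment and ATP-based viability.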
# astro = experiment: as above; conditions: viability, ATP luminescence, 48 h; series mostly up to 45.9 µM
# In short: as §1
# [3] = at 45.9 µM (top of the series), tumour line B
# [4] = at 45.9 µM (top of the series), tumour line D
# [5] = at 46 µM (top of the series), tumour line A
# [6] = at 46.1 µM (top of the series), tumour line C
# On the % scale 0 is the no-effect control and ±100 the full control effect.
smiles,measurement,setting,value
C[C@H](Nc1ncnc2nc[nH]c12)c1cc2cccc(Cl)c2c(=O)n1-c1ccccc1,Potency,Tov112D,inactive
same,"activity change, negative = inhibition",[1],-19.3%
C=C1C(=O)O[C@H]2CC(=C)[C@H]3CC[C@@](C)(O)[C@@H]3CC12 (some centres not stated),Potency,Tov112D,inactive
COc1cc2c(c(OC)c1OC)-c1c(cc3c(c1OC)OCO3)C[C@@H](C)[C@](C)(O)C2,"activity, negative = cell killing",[2]; [3],-5.29% and -6.75%
same,"activity, negative = cell killing",[2]; [4],-7.05% and -25.9%
same,"activity, negative = cell killing",[2]; [5],-25%
same,"activity, negative = cell killing",[2]; [6],-33.4% and -14.4%
same,Potency,[2]; tumour line A,22.4 µM (active)
same,Potency,astro,inactive
Cc1cc(Nc2ccccc2C(=O)O)ccc1Cl,"activity, negative = cell killing",[2]; [3],-5.77%
same,"activity, negative = cell killing",[2]; [4],-31.8%
same,"activity, negative = cell killing",[2]; [6],-18%
COc1ccc(CCCN2CCC(COC(c3ccccc3)c3ccccc3)CC2)cc1,Potency,Tov112D,inactive
Nc1ncnc(Nc2ccc(Cl)cc2)n1,"activity, negative = cell killing",[2]; [3],-4.5%
same,"activity, negative = cell killing",[2]; [4],-28%
same,"activity, negative = cell killing",[2]; [6],-9.25%
same,Potency,[2]; tumour line A,35.5 µM (active)
CCCCCCCCCCCCCCCC(=O)O[C@@H]1CC(C)=C(/C=C/C(C)=C/C=C/C(C)=C/C=C/C=C(C)/C=C/C=C(C)/C=C/C2=C(C)C[C@@H](OC(=O)CCCCCCCCCCCCCCC)CC2(C)C)C(C)(C)C1,"activity, negative = cell killing",[2]; [3],-12.7%
same,Potency,[2]; tumour line A,11.2 µM (active)
C=C1C(=O)OC2CC(C)=C(C(C)CCCOC(C)=O)C(OC(=O)CC(C)CC)C12 (configuration not stated),Potency,Tov112D,inactive
Cc1cc(-n2c(=O)[nH]c(=O)n(C)c2=O)ccc1Oc1ccc(S(=O)(=O)C(F)(F)F)cc1,"activity, negative = cell killing",[2]; [3],-20.8%
same,Potency,[2]; tumour line C,20.6 µM (active)
Fc1ccc(-c2nc(C3CCNCC3)sc2-c2ccnc(NC3CC3)n2)cc1,Potency,Tov112D,inactive
C=C1C(=O)O[C@@H]2C[C@]3(C)[C@@H](CCC(C)O)[C@@H]3C[C@H]12 (some centres not stated),Potency,Tov112D,inactive
O=C(O)c1cc2ccccc2c(Cc2c(O)c(C(=O)O)cc3ccccc23)c1O,"activity, negative = cell killing",[2]; [3],5.19%
same,"activity, negative = cell killing",[2]; [4],-18.5%
same,"activity, negative = cell killing",[2]; [5],-27.5%
same,"activity, negative = cell killing",[2]; [6],-1.97%
COC1=CC(=O)C[C@@H](C)[C@@]12Oc1c(Cl)c(OC)cc(OC)c1C2=O,Potency,Tov112D,100 nM (active)
CC(=O)O[C@H]1CC[C@@]2(C)C(=CC[C@@H]3[C@@H]2CC[C@]2(C)C(c4cccnc4)=CC[C@@H]32)C1,"activity, negative = cell killing",[2]; [3],-19.3%
same,"activity, negative = cell killing",[2]; [6],-13.1%
same,Potency,[2]; tumour line A,11.2 µM (active)
CN(C)CC1CCn2c(c(C3=C(c4cn(C)c5ccccc45)C(=O)NC3=O)c3ccccc32)C1 (configuration not stated),Potency,Tov112D,inactive
Cc1nc2ccc(CN(C)c3ccc(C(=O)NC(CCC(=O)O)C(=O)O)s3)cc2c(=O)[nH]1 (configuration not stated),Potency,Tov112D,282 nM (active)
CC(=O)[C@@]1(O)CC[C@H]2[C@@H]3C=C(Cl)C4=CC(=O)CC[C@]4(C)[C@H]3CC[C@@]21C,"activity, negative = cell killing",[2]; [3],-7.69%
same,"activity, negative = cell killing",[2]; [4],-22.6%
same,"activity, negative = cell killing",[2]; [6],-23.8%
same,Potency,[2]; tumour line A,12.6 µM (active)
Cn1ncc(Cl)c1-c1cc(C(=O)NC(CN)Cc2ccc(F)c(F)c2)oc1Cl (configuration not stated),Potency,Tov112D,inactive
Nc1nc(Cl)nc2c1ncn2C1OC(CO)C(O)C1F (configuration not stated),Potency,Tov112D,398 nM (active)
CCCCCCCC(=O)CC[C@@H]1[C@@H](C/C=C\CCCC(=O)OC(C)C)[C@@H](O)C[C@H]1O,"activity, negative = cell killing",[2]; [6],-21.1%
same,Potency,[2]; tumour line A,11.2 µM (active)
same,Potency,[2]; tumour line D,15.8 µM (active)
NC(=O)c1cnc(N[C@@H]2CCCC[C@H]2N)nc1Nc1cccc(-n2nccn2)c1,Potency,Tov112D,inactive
CCN(CC)C(=O)c1ccc(Nc2nc(OCC3CCCCC3)c3[nH]cnc3n2)cc1,Potency,Tov112D,inactive
C[C@H](Oc1cc(-n2cnc3ccc(CN4CCN(C)CC4)cc32)sc1C(N)=O)c1ccccc1C(F)(F)F,Potency,Tov112D,7940 nM (active)
Cc1cc(-c2cnc(N)c3c(-c4ccc5scnc5c4)csc23)n(C)n1,Potency,Tov112D,inactive
CCCCCCCCCCCCCCCCCC(=O)[O][Al],"activity, negative = cell killing",[2]; [3],-8.38%
same,"activity, negative = cell killing",[2]; [4],-6.36%
same,"activity, negative = cell killing",[2]; [5],-12.4%
same,"activity, negative = cell killing",[2]; [6],-6.43%
same,Potency,astro,inactive
O=C(CO)[C@@H](O)[C@H](O)[C@H](O)CO,"activity, negative = cell killing",[2]; [3],-6.93%
same,"activity, negative = cell killing",[2]; [4],1.86%
same,"activity, negative = cell killing",[2]; [5],-24.2%
same,"activity, negative = cell killing",[2]; [6],19%
same,Potency,astro,inactive
O=C[C@H](O)[C@@H](O)[C@H](O[C@H]1O[C@H](CO)[C@@H](O[C@H]2O[C@H](CO)[C@@H](O)[C@H](O)[C@H]2O)[C@H](O)[C@H]1O)[C@H](O)CO,"activity, negative = cell killing",[2]; [3],-5.93%
same,"activity, negative = cell killing",[2]; [4],-7.07%
same,"activity, negative = cell killing",[2]; [5],-21.5%
same,"activity, negative = cell killing",[2]; [6],5.59%
same,Potency,astro,inactive
CCC(=O)O,"activity, negative = cell killing",[2]; [3],6.59%
same,"activity, negative = cell killing",[2]; [4],-5.65%
same,"activity, negative = cell killing",[2]; [5],-7.77%
same,"activity, negative = cell killing",[2]; [6],7.14%
same,Potency,astro,inactive
CCCCCCCCCCCCCCCC(=O)OC/C=C(C)/C=C/C=C(C)/C=C/C1=C(C)CCCC1(C)C,"activity, negative = cell killing",[2]; [3],-7.71%
same,"activity, negative = cell killing",[2]; [4],9.03%
same,"activity, negative = cell killing",[2]; [6],0.655%
same,Potency,[2]; tumour line A,20 µM (active)
same,Potency,astro,inactive
O=P(O)(O)C(O)(Cc1cnc2ccccn12)P(=O)(O)O,"activity, negative = cell killing",[2]; [3],-3.54%
same,"activity, negative = cell killing",[2]; [4],2.92%
same,"activity, negative = cell killing",[2]; [5],-12.2%
same,"activity, negative = cell killing",[2]; [6],2.63%
same,Potency,astro,inactive
OCC(O)COc1ccc(Cl)cc1 (configuration not stated),"activity, negative = cell killing",[2]; [3],-4.12%
same,"activity, negative = cell killing",[2]; [4],-2.58%
same,"activity, negative = cell killing",[2]; [5],-5.56%
same,"activity, negative = cell killing",[2]; [6],-6.48%
same,Potency,astro,inactive
CCCCCC(O)/C=C/C=O (configuration not stated),"activity, negative = cell killing",[2]; [3],5.27%
same,"activity, negative = cell killing",[2]; [4],-8.74%
same,"activity, negative = cell killing",[2]; [5],-27.6%
same,"activity, negative = cell killing",[2]; [6],8.89%
same,Potency,astro,inactive
COc1ccc(C(=O)Nc2ccccc2CCC2CCCCN2C)cc1 (configuration not stated),"activity, negative = cell killing",[2]; [3],-11.1%
same,"activity, negative = cell killing",[2]; [4],-17.7%
same,"activity, negative = cell killing",[2]; [6],-23.4%
same,Potency,[2]; tumour line A,10 µM (active)
same,Potency,astro,inactive
C=C1CC2C3CCC4=CC(=O)C=C[C@]4(C)[C@@]3(F)[C@@H](O)C[C@]2(C)[C@@]1(O)C(=O)COC(C)=O (some centres not stated),"activity, negative = cell killing",[2]; [3],-0.0683%
same,"activity, negative = cell killing",[2]; [4],11.1%
same,"activity, negative = cell killing",[2]; [5],-20%
same,"activity, negative = cell killing",[2]; [6],-4.46%
same,Potency,astro,inactive
NC(=O)C[C@@H](N)C(=O)O,"activity, negative = cell killing",[2]; [3],8.61%
same,"activity, negative = cell killing",[2]; [4],-4.07%
same,"activity, negative = cell killing",[2]; [5],26.7%
same,"activity, negative = cell killing",[2]; [6],22.9%
same,Potency,astro,inactive
